# Measured values: PubChem BioAssay AID651925 (Vanderbilt Specialized Chemistry Center, 2012)
# Calls of active or inactive are those of the source. No rule for the calls is given here.
# Target: Muscarinic acetylcholine receptor M4 (Homo sapiens) (UniProt P08173)
# Test: human M4 receptor potentiation, selectivity assay for M5 PAM project, CHO cells (AID 651925)
# Conditions: CHO-K1 hM4/Gqi5, calcium flux Fluo-4, ACh EC20 PAM; series mostly up to 30 µM
# Chain of Muscarinic acetylcholine receptor M4 (Homo sapiens) (P08173 whole entry, looked up): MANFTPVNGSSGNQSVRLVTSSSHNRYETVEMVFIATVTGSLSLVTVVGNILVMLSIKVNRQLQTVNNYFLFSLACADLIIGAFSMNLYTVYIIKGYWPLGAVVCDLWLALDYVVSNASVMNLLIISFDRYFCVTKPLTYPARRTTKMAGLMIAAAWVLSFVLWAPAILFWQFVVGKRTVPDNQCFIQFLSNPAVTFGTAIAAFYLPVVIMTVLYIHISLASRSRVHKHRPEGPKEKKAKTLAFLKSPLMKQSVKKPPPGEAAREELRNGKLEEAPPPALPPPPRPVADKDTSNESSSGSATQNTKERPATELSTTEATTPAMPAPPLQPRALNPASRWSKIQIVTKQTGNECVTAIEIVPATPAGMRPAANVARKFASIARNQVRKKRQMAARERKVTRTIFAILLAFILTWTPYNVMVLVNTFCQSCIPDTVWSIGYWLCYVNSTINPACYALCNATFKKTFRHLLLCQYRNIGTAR
smiles,measurement,value
O=C1C(=O)N(CCOc2ccccc2)c2ccc(OC(F)(F)F)cc21,outcome,inactive
